Laboratory results as given in PubChem BioAssay (NCI).
About 83,000 compounds went through this panel and 20% of them were active in at least one assay; those are over-represented in the sample as a whole.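 In brief: 96-well plates, 48 h treatment, single concentration, percent growth endpoint.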 A number with no mark means an inactive call. The source made the active and inactive calls. The calls were made as follows: active = growth percent below 10; inactive = the rest.

Test system: NCI-H23 lung
Assay: NCI-60 one-dose screen, 48 h (100 = growth as untreated, 0 = no growth, -100 = all killed)
Conditions: 10 µM unless noted

Compound | growth
Cc1ccc(-c2onc3c(=O)[nH]nc(-c4ccccc4)c23)cc1 | 22.8%
O=C1CSC(=S)N1CCc1ccc(O)cc1 | 95%
CNC(=O)c1cc(Oc2ccc(NC(=O)Nc3ccc(Cl)c(OC(F)(F)F)c3)c(F)c2)ccn1 | 7.09% (active)
N#C/C(=C\c1ccc(-c2ccc(Cl)c(Cl)c2)o1)c1nc(-c2ccco2)cs1 | 86.6%
O=S(=O)(Nc1ccc(OC(F)F)cc1)c1ccc(-c2cnc(C3CC3)o2)cc1 | 73.4%
O=C1Nc2cc(-c3ccc(O)cc3)ccc2/C1=C/c1ccc[nH]1 | -16% (active)
CON1C(=O)CC[C@]2(C)[C@H]3CC[C@@H]4C([C@@]5(C)CCC(=O)O5)CC[C@@]4(C)[C@]3(C)CC[C@H]2C1(C)C (some centres undefined) | 95.6%
Cn1cc(C(=O)c2nc(-c3c[nH]c4ccc(Br)cc34)no2)c2cc(F)ccc21 | 84.9%
COc1ccc(-n2nc(C)c3c(Nc4ccc(NC(=O)Nc5cccc(C(F)(F)F)c5)cc4)ncnc32)cc1 | 9.95% (active)
CC(C)C1=C[C@@]23CC[C@@H]4[C@](C)(CCC[C@@]4(C)C(=O)N4CCCNCC4)[C@H]2C[C@@H]1[C@H]1C(=O)CCC(=O)[C@H]13 | 96.4%
C#CCOc1ccc2ncnc(N3CCC(NC(=O)CCl)CC3)c2c1 | 71.6% [8.25 µM]
Cc1ccc(NC(=O)/C=C/c2ccccc2)c(C(N)=O)c1 | 58.6%
COc1ccc(/C=C\c2cc(OC)c(OC)c(OC)c2)cc1OC(=O)c1cccc(Cn2cc(CCOC(=O)[C@H](N)Cc3cn(C)c4ccccc34)nn2)c1 | 29.6%
O=C1c2ccccc2C(=O)c2c1ccc1[nH]c(-c3cccs3)nc21 | 84.5%
CN1CCN(Cc2ccc(NC(=O)c3cncc(C#Cc4cncn5ccnc45)c3)cc2C(F)(F)F)CC1 | 63.1%
CC(C)(C)c1cc(/C=N\NC(=O)/C=C/C=C/c2ccc3c(c2)OCO3)c(O)c(C(C)(C)C)c1 | 90.5%
CCCc1cc(=O)n2c(C(=O)Nc3ccc(F)cc3)c(C(=O)Nc3ccc(F)cc3)sc2n1 | 81.9% [30 µM]
O=C(O)COc1ccc(Cl)cc1C1CCCCC1 | 102%
NC(=O)c1cc(Br)ccc1NC(=O)/C=C/c1ccccc1 | 62%
Cc1nn(-c2ccc(F)cc2)c2ncnc(Oc3ccc(NC(=O)Nc4ccc(Cl)c(C(F)(F)F)c4)cc3)c12 | 96.7%

Compound | growth
CSc1nc(-c2cccc(NC(=O)CCl)c2)c(C#N)c(=O)n1C | 49.1%
CCCCN(CCCC)CCCn1c(-c2ccccc2)ccc1-c1ccccc1 | 52.9%
Cc1c(/C=C/[N+](=O)[O-])ccc2c1[nH]c1ccccc12 | 93.3%
c1ccc(Cn2cc(-c3nc4ccccc4s3)c3cccnc32)cc1 | 96.6%
O=C(N/N=C/c1c[nH]c2ccccc12)c1cc(-c2ccccc2)on1 | 93.6%
CCCn1c(=O)[nH]c(N)c([C@H]2c3ccccc3Oc3[nH]c(=O)n(CCC)c(=O)c32)c1=O | 86.2%
CC(=O)O[C@H]1[C@@H]2OC(=O)C(CSc3ccccc3)[C@@H]2C[C@H]2O[C@]2(C)CC/C=C(\C)CCC[C@@H]1C (some centres undefined) | 53.1%
O=C1Nc2ccc(Br)cc2C12Oc1ccccc1C1CC(c3ccc(F)cc3)=NN12 (centres undefined) | 89%
C=C1c2nc3ccccc3n2C=C(c2cccc(Cl)c2)N1Cc1ccc(OC)cc1 | 29.4%
C#CC(F)(F)[C@]1(O)CC[C@H]2[C@@H]3CCC4=CC(=O)CCC4=C3[C@@H](c3ccc(C(C)=O)cc3)C[C@@]21C | 38.5%
CC(=O)O[C@H]1CC[C@]2(C)[C@H]3CC=C4[C@@H]5CC(C)(C)CC[C@]5(C(=O)NCCNCCNCCN)CC[C@@]4(C)[C@]3(C)CC[C@H]2C1(C)C | 86.5%
COc1ccc(-c2cc(NC(=O)Nc3ccc4ncsc4c3)no2)cc1 | 100%
CCN(CC)c1ccc(-c2cc(-c3cc(OC)c(OC)c(OC)c3)nc(N3CCOCC3)c2C#N)cc1 | 56.2%
CC1=CC(=NN=c2cc(C)n([O-])c(C)c2)C=C(C)[N+]1=O | 95.5%
Cc1ccc2oc(=O)cc(C3c4ccc([nH]4)C(c4cc(=O)oc5ccc(C)cc45)c4ccc([nH]4)C(c4cc(=O)oc5ccc(C)cc45)c4ccc([nH]4)C(c4cc(=O)oc5ccc(C)cc45)c4ccc3[nH]4)c2c1 (centres undefined) | -53.2% (active)
COc1cc2c(cc1-c1c(C)noc1C)ncc1nc(C3CCOCC3)n([C@@H](C)COC(F)F)c12 | 64.6%
Cc1[nH]c(-c2cc(N)ccc2Cl)c2c1C(=O)CCCC2 | 36.3%
O=S(=O)(Nc1ccc(Br)c(Cl)c1)c1ccc(-c2cnc(C3CC3)o2)cc1 | 29.7%
C=CC(=O)Nc1cccc(-c2nc(SC)nc(NCCN3CCOCC3)c2C#N)c1 | 92.5%
